Experimental data as given in PubChem BioAssay (NCI).
About 83,000 compounds went through this panel and 20% of them were active in at least one assay; those are over-represented in the sample as a whole.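 96-well plates, one dose, 48 hours. Percent growth reported; active if below 10.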 Activity calls are given as the source filed them.

system: HL-60(TB) leukemia; assay: NCI-60 one-dose screen, 48 h (100 = growth as untreated, 0 = no growth, -100 = all killed); conditions: 10 µM unless noted

Row | SMILES | growth
1 | CSc1nc(-c2cccs2)c2c(N)[nH]nc2n1 | 85.3% (inactive)
2 | N#CC(C#N)N=Nc1ccc(Cl)cc1 | -26.8% (active)
3 | OCCn1cccn1 | 99.2% (inactive)
4 | C=CC(=O)OC1CCC(C(C)(C)CC)CC1 (configuration not stated) | 84% (inactive)
5 | CN(C)CC1CCCCCC(CN(C)C)C1=O (configuration not stated) | 26% (inactive)
6 | O=C(COCc1c(-c2ccccc2)no[n+]1[O-])Nc1nc(-c2ccc(Cl)cc2)cs1 | 119% (inactive)
7 | c1ccc(CNc2nc(Nc3ccccc3)nc3ccccc23)cc1 | 95.6% (inactive)
8 | O=C(Nc1cccc2c1CCCC2)c1cc2ccccc2cc1O | 14.9% (inactive)
9 | COc1cc(-c2c3sc(=O)[nH]c3nc3c2c(=O)[nH]n3C(C)C)cc2c1OCO2 | 116% (inactive)
10 | CC[C@]12C=CCN3CC[C@@]4(c5cc(NC(=O)CCC(=O)O[C@H]6CC[C@H]7[C@@H]8CC[C@H]9CC(=O)CC[C@]9(C)[C@H]8CC[C@]67C)c(OC)cc5N(C)[C@H]4[C@@](O)(C(=O)OC)[C@@H]1OC(C)=O)[C@@H]32 | 38.6% (inactive)
11 | O=C(N/N=C/c1ccc(Cl)cc1)c1ccc(C(F)(F)F)nc1Nc1cccc(C(F)(F)F)c1 | -37.2% (active)
12 | CN1CCN(C(=O)OCc2nc3c(N4CCOCC4)nc(Cl)nc3n2C)CC1 | -53.4% (active)
13 | CCCCCCCCCCN=C(N)N=C(N)N | 1.55% (active)
14 | CC1CN(S(=O)(=O)c2oc(-c3ccc(Cl)cc3)nc2C#N)CC(C)O1 (configuration not stated) | 23.4% (inactive)
15 | COc1ccc(/C=C2/C(=O)Nc3cc(Cl)c(-c4csc(N)n4)cc32)cc1 | 8.08% (active)
16 | COc1ccc(CSc2nc3cc(OC)c(OC)cc3c(=O)n2-c2ccc(Cl)cc2)cc1 | 104% (inactive)
17 | COc1ccc(-c2nc(SC(C)C)nc(NNC(N)=S)c2C#N)cc1 | 14.3% (inactive)
18 | O=Cc1ncc(-c2ccc(C(F)(F)F)cc2)c(NC2CCCCCC2)n1 | -50.6% [100 µM] (active)
19 | CN[C@@H]1C[C@H]2O[C@@](C)([C@@H]1OC)n1c3ccccc3c3c4c(c5c6ccccc6n2c5c31)C(=O)N[C@H]4O | -40.8% (active)

Row | SMILES | growth
20 | O=C(O)c1cccc([N+](=O)[O-])c1/C=C/c1ccccc1 | 97.4% (inactive)
21 | CC1(C)CC[C@]2(C(=O)O)CC[C@]3(C)C(=CC[C@@H]4[C@@]5(C)C[C@@H](Cc6cn([C@@H]7O[C@H](CO)[C@@H](O)[C@H](O)[C@H]7O)nn6)[C@H](O)C(C)(C)[C@@H]5CC[C@]43C)[C@@H]2C1 | 93.4% (inactive)
22 | CCOC(=O)c1c(C)nc2c(c1N)CC(=O)N2CCc1ccccc1 | -3.38% (active)
23 | C[C@]12CC[C@H]3[C@@H](CCC4=CC(=O)CC[C@@]43C)[C@@H]1CC[C@@H]2c1csc(N)n1 | 0.82% (active)
24 | N[C@@H]1CCN(C(=O)c2cc3cc(Cl)c(F)c(F)c3[nH]2)C1 | 97.7% (inactive)
25 | CN(C)C(=O)c1cc2cnc(Nc3ccc(-c4csc5c(=O)cc(N6CCOCC6)oc45)cc3)nc2n1C1CCCC1 | -46.7% (active)
26 | C=CC(=O)N1CN(C(=O)C=C)CN(C(=O)C=C)C1 | 25.3% (inactive)
27 | O=c1c2c(=NCCCN3CCCC3)cc3c(=O)n(CCCN4CCCC4)c(=O)c4c(NCCCN5CCCC5)cc(c(O)n1CCCN1CCCC1)c2c4-3 | 29.9% (inactive)
28 | Cn1c(=O)c2c(c3ccccc31)OC(N)=C(C#N)C21C(=O)c2ccccc2C1=O | 98.1% (inactive)
29 | COc1cc(C(=O)Nc2ccc(-c3nc4ccccc4[nH]3)cc2)cc(OC)c1OC | 41.9% (inactive)
30 | C=C[C@@]1(C)CC(=O)[C@@H](C(C)(C)c2cn(C)c3ccc(Br)cc23)C[C@@H]1O[Si](C)(C)C(C)(C)C | 106% (inactive)
31 | Cc1cccc2c1O/C(=C\c1ccc([N+](=O)[O-])o1)C2=O | -25.7% (active)
32 | Cn1cc(-c2noc(C(=O)c3cn(C)c4ncc(Br)cc34)n2)c2ccccc21 | 103% (inactive)
33 | COc1ccc(C2OCC(C)(C)CO2)cc1OC | 100% (inactive)
34 | c1ccc(N2c3nc4ccccc4cc3Sc3cc4ccccc4nc32)nc1 | 97.2% (inactive)
35 | COc1ccc(Cl)cc1Nc1nc(C(F)(F)F)ccc1C(=O)N/N=C/c1ccc([N+](=O)[O-])cc1 | -10.8% (active)
36 | Cc1nc2c3c(-c4ccccc4)c(-c4ccccc4)oc3ncn2n1 | 91.4% (inactive)
37 | CC(c1ccc(-n2cccn2)cc1)c1cnc(N2CCc3ccc(C(N)=O)cc3C2)s1 (configuration not stated) | 48.9% (inactive)
